# From PubChem BioAssay
# KCNQ2 block – KCNQ2 (rat) channel inhibition. O88943. 1.1% of 310,000 active. B-score at 10 µM. CHO-K1 KCNQ2, FluxOR thallium flux, 20 min; stronger effect = lower value;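 active = fluorescence ratio B-score at most minus 3 library SDs, with starting brightness B-score within 2 library SDs, cut at about -5.5 in these data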
# Target sequence (O88943 whole entry, looked up): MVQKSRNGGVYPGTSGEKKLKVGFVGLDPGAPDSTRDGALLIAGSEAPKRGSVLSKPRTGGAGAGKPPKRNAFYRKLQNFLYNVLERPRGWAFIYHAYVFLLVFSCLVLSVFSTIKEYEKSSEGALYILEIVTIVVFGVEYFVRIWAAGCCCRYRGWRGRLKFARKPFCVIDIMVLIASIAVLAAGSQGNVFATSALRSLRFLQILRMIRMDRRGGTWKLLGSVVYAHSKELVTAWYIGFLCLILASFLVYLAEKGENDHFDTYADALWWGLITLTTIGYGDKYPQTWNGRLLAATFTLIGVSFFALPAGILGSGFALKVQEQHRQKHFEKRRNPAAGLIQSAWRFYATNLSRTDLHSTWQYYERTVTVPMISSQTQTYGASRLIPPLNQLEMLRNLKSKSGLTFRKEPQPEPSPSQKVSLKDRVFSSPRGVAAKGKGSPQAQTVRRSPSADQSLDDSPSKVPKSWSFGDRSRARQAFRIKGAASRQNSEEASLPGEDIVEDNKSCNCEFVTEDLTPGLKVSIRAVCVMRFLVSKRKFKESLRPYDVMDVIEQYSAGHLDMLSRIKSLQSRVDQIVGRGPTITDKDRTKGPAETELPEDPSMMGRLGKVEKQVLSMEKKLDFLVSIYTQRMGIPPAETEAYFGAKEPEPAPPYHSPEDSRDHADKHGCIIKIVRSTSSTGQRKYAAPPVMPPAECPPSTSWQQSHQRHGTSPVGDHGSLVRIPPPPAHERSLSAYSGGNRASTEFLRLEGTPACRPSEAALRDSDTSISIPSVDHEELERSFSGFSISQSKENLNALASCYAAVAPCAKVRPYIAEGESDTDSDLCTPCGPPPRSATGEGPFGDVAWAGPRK
# KCNQ2 enhance – KCNQ2 (rat) channel potentiation. CHO-K1 KCNQ2, FluxOR thallium flux fluorescence; stronger effect = higher value. O88943. B-score at 10 µM. 0.54% of 310,000 active. AID 2239;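 active = fluorescence ratio B-score at least 3 SD of library B-scores, with initial fluorescence B-score within 3 of them, cut at about 5.3 in these data; same plate scores as AID 2156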;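 also: B-score of peak minus minimum over baseline fluorescence ratio after K+ and Tl+ stimulus; positive B-score means potentiation of KCNQ2 with more thallium influx and brighter signal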
# Kir21 confirm – confirmation of mouse Kir2.1 potassium channel inhibitors. shares compounds with KCNQ2 enhance. AID 2032. 41% of 2,300 active. Kir2.1-expressing cells, FluxOR thallium flux fluorescence; stronger effect = lower value. Tl flux remaining, % of negative control (stronger effect = lower value), % at 10 µM;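 active = Primary-screen hit whose thallium flux fell at least 3 control SD below untreated wells in both duplicates, with normal baseline fluorescence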;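 also: 0% = blank wells without stimulus and 100% = stimulated no-compound controls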
# HEK293 Tl flux – counter-screen for Kir2.1 inhibitors: effect in parental HEK293 cells. FluxOR thallium flux fluorescence; 0% = unstimulated blank wells. AID 2105. 19% of 2,300 active. FluxOR signal as % of negative control (100 = no effect), % at 10 µM. shares compounds with KCNQ2 enhance;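 active = dye signal at least 3 control SD above or below untreated wells in both duplicates, raw fluorescence within 3, either direction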;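 also: percent is based on the flux ratio of peak minus minimum fluorescence over baseline F0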
# CHO-K1 ctr – counter-screen for KCNQ2 potentiators: effect in parental CHO-K1 cells. FluxOR thallium flux fluorescence; zero = vehicle mean+3SD, 100% = vehicle-minus-blank window. shares compounds with KCNQ2 enhance. AID 2282. activity increase over 3SD of controls, % at 10 µM. 43% of 1,200 active;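 active = signal rise of at least 3 SD above the untreated control mean, in both duplicate wells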;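 also: counter screen of KCNQ2 potentiator hits so any rise reflects channel-independent effects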
# KCNQ1 pot spec – human KCNQ1 counter-target activity of KCNQ2 potentiators; shares compounds with KCNQ2 enhance; CHO KCNQ1 stable, FluxOR thallium flux fluorescence; beyond 3SD, as % of vehicle-control signal; activation over 3SD threshold, % at 10 µM; 28% of 1,200 active; AID 2283;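 active = fluorescence ratio rise of at least 3 SD of vehicle wells above their mean, in both replicate wells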;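 also: 0% = vehicle mean plus 3 SD and 100% = vehicle minus unstimulated blank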
# KCNQ2 pot conf – rat KCNQ2 channel potentiator confirmation; shares compounds with KCNQ2 enhance; CHO-KCNQ2 cells, FluxOR thallium flux fluorescence; potentiation, less the hit threshold, % at 10 µM; 68% of 1,200 active;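 active = fluorescence ratio rising 3 SD or more over the vehicle control mean in both replicates, plus primary screen hit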;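 also: peak minus minimum thallium fluorescence divided by baseline after K/Tl stimulus; 0% = vehicle mean plus 3 SD and 100% = vehicle minus unstimulated blank difference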
# Kir21 spec – selectivity of KCNQ2 potentiators: effect on mouse Kir2.1 | 2% of 1,200 active | HEK293 Kir2.1, FluxOR thallium flux fluorescence | shares compounds with KCNQ2 enhance | AID 2345 | activity over 3SD threshold, % at 10 µM;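 active = fluorescence ratio rise of at least 3 SD above the vehicle-control mean, seen in both replicates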;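 also: 0% = vehicle mean plus 3 SD and 100% = vehicle minus no-stimulus blank window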
# KCNQ2 W236L MoA – KCNQ2 potentiators acting on retigabine-insensitive rat KCNQ2 W236L mutant; shares compounds with KCNQ2 enhance; 10% of 940 active; CHO KCNQ2-W236L, automated patch clamp current; current increase over 3SD of negative controls (%), stronger effect = higher value, % at 25 µM;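 active = current increase at least 3 SD of the untreated controls above them in both duplicate recordings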
# Numbers without * were called inactive; i = inactive; · = no result shown. A selection: hits, their analogues and other compounds. The true share with any hit is near 1.6%.
SMILES,KCNQ2 block,KCNQ2 enhance,Kir21 confirm,HEK293 Tl flux,others
Fc1ccccc1OCCCCN1CCCCC1,i,0.64,·,·,
Cc1ccc2nc(Cl)c(CN(Cc3cccs3)C(=O)C3CC3)cc2c1,i,·,·,·,
CC(=O)N1CCOc2ccc(S(=O)(=O)NC(C)c3ccccc3)cc21 (stereo not drawn),i,·,·,·,
COc1ccc(CNC(=O)CN2c3ccccc3S(=O)(=O)c3ccccc32)cc1,i,1.7,·,·,
O=C(CC1C(=O)NCCN1Cc1ccccc1)NCCC1=CCCCC1 (stereo not drawn),i,·,·,·,
CC[C@@H](C)[C@H](NC(=O)OC(C)(C)C)c1nnc(S(=O)(=O)Cc2cc(C)ccc2C)o1,i,·,i,i,
N#Cc1c(-n2cccc2/C=N/O)sc2c1CCCC2,i,·,46%*,i,
CC(C)CCC(CCNCc1ccccn1)c1ccc2c(c1)OCO2 (stereo not drawn),i,·,57%*,i,
CC(C)(C)OC(=O)N1CCC[C@H]1c1nnc(SCc2ccccc2)o1,i,·,·,·,
CCCCOc1cccc(C(=O)Nc2ccc(S(=O)(=O)Nc3nnc(CC)s3)cc2)c1,i,·,·,·,
Cc1ccc(NC(=S)NCCSc2ccc(Cl)cc2)cc1,i,3.2,·,·,
Cc1c(NC(=O)c2c(N)sc3c2CCCC3)c(=O)n(-c2ccccc2)n1C,i,0.02,·,·,
CCS(=O)(=O)N1Cc2ccccc2CC1C(=O)NC(C)C12CC3CC(CC(C3)C1)C2 (stereo not drawn),i,·,·,·,
CS(=O)(=O)c1nc(-c2cccs2)cc(C(F)(F)F)n1,-5.9*,-5.9,70%*,70%*,
CCOC(=O)C1=C(Cn2cnc3ccccc32)NC(=O)NC1c1cc(C)ccc1C (stereo not drawn),i,6.6*,i,52%*,CHO-K1 ctr=-10;KCNQ1 pot spec=-15;KCNQ2 pot conf=-8;Kir21 spec=-39;KCNQ2 W236L MoA=i
CC(CCc1ccc(O)cc1)NC1C2CC3CC(C2)CC1C3 (stereo not drawn),i,0.58,·,·,
O=C(Nc1ccc(S(=O)(=O)Nc2ccccc2)cc1)c1ccc(CN2CCOCC2)cc1,i,0.85,·,·,
O=C(CCCN1C(=O)C(c2ccccc2)Oc2cccnc21)Nc1ccccc1Cl (stereo not drawn),i,0.1,·,·,
O=C(Nc1cccc(N2C(=O)C=CC2=O)c1)c1cccs1,i,·,72%*,i,
CCCN(CCC)C(=S)NC(=O)c1ccc(-c2ccccc2)cc1,i,14*,i,340%*,CHO-K1 ctr=26*;KCNQ1 pot spec=3.5*;KCNQ2 pot conf=38*;Kir21 spec=-15;KCNQ2 W236L MoA=i
CC(C)n1cc(CN2CCCC(CNS(=O)(=O)c3cccc4cccnc34)C2)cn1 (stereo not drawn),i,0.15,·,·,
Cc1cccc(OCC(O)Cn2c(=N)n(Cc3ccccc3)c3ccccc32)c1 (stereo not drawn),i,·,32%*,i,
O=C(C[n+]1cc(-c2ccc(Cl)cc2)n2c1CCCCC2)c1ccccc1,i,·,·,·,
Cc1cccc(NC(=O)CC2C(=O)NCCN2C(=O)Nc2ccc(Cl)cc2)c1 (stereo not drawn),i,·,·,·,
CCOc1c(Cl)cc(C(=O)Nc2ccccc2-c2ccccc2)cc1Cl,i,·,·,·,
SMILES,KCNQ2 block,KCNQ2 enhance,Kir21 confirm,HEK293 Tl flux,others
CCc1ccc2c(CN3CCN(S(=O)(=O)c4ccc5c(c4)OCCO5)CC3)cc(=O)oc2c1,i,0.46,·,·,
CCN(CC(=O)Nc1ccc(OC)cc1)C(=O)c1oc2c(Cl)cccc2c1C,i,0.26,·,·,
CCC(CO)NC(=O)c1ccccc1C(F)(F)F (stereo not drawn),i,1.1,·,·,
COc1ccccc1N1CCN(Cc2ccc(O)c3ncccc23)CC1,i,6.5*,i,126%*,CHO-K1 ctr=-5;KCNQ1 pot spec=-22;KCNQ2 pot conf=3.8*;Kir21 spec=-45;KCNQ2 W236L MoA=i
Cn1c(C(O)C(O)c2ccccc2)nc2ccccc21 (stereo not drawn),i,0.77,·,·,
C#CCNC(=O)C1=C[C@@H](c2ccc(Br)cc2)C[C@@H](OCc2ccc(CO)cc2)O1,i,·,·,·,
COc1ccc(OC)c(-c2cc(C(=O)N3CCCc4ccccc43)no2)c1,i,·,·,·,
CC(C)(c1ccccc1)c1ccc(OCCCNCCO)cc1,i,1,28%*,i,
Cc1noc(C)c1COc1ccc(C(=O)N2CCCC(C(F)(F)F)C2)cc1 (stereo not drawn),i,0.97,·,·,
Cc1cccc(C)c1OCC(O)CN1CCC(CN2C(=O)c3cccc4cccc(c34)C2=O)CC1 (stereo not drawn),i,5.7*,i,i,CHO-K1 ctr=50*;KCNQ1 pot spec=-16;KCNQ2 pot conf=-22;Kir21 spec=-27
CCC(NC(=S)NC1CCCCC1)c1ccccc1 (stereo not drawn),i,12*,·,·,CHO-K1 ctr=-9;KCNQ1 pot spec=-1;KCNQ2 pot conf=28*;Kir21 spec=-59;KCNQ2 W236L MoA=i
CCOC(=O)CC1COCCN1Cc1cn[nH]c1-c1cc(OC)c(OC)c(OC)c1 (stereo not drawn),i,0.21,·,·,
CCC(=O)OCc1c(C(F)(F)F)nn(C)c1Sc1ccc(F)cc1,i,·,48%*,i,
Cc1ccc(OC(=O)c2cc(C)nn2C(C)(C)C)cc1,i,0.07,·,·,
COC(=O)[C@H](C)NC(=O)COc1ccccc1,i,0.29,·,·,
N=C(SC1CC(=O)N(c2ccc(F)cc2)C1=O)N1N=C(c2ccccc2)CC1c1ccccc1 (stereo not drawn),i,1.9,·,·,
CCc1nc(C)cn1S(=O)(=O)c1cc(Br)ccc1OC,i,1,24%*,i,
Cn1c(=O)c(C(=O)Nc2ccccc2S(N)(=O)=O)c(O)c2ccccc21,i,6*,i,i,CHO-K1 ctr=-19;KCNQ1 pot spec=-11;KCNQ2 pot conf=-4;Kir21 spec=-35
O=C(Nc1cccnc1)c1ccc(-c2cc(Cl)ccc2Cl)o1,i,0.02,·,·,
C#CCN(C(=O)CC1C(=O)NCCN1C/C=C/c1ccccc1)C1CCCCC1 (stereo not drawn),i,·,·,·,
Cc1cc(C)c(C(=O)NNC(=O)c2cccnc2)c(C)c1,i,·,·,·,
COc1cc(OC)cc(C(=O)Nc2ccc(C(=O)c3ccncc3)cc2)c1,i,11*,i,i,CHO-K1 ctr=28*;KCNQ1 pot spec=42*;KCNQ2 pot conf=20*;Kir21 spec=-36;KCNQ2 W236L MoA=i
CC(C)Oc1ccccc1NC(=O)CSc1nc2ccccc2c(=O)n1C,i,1.2,58%*,i,
CC(C)CNC(=O)c1nc(-c2ccccc2)n(-c2ccccc2)n1,i,·,·,·,
CCN(CC)CC(O)COC(c1ccccc1)c1ccccc1 (stereo not drawn),i,0.53,·,·,
Cc1cccc(C(=O)Nc2ccc(C(=O)/C=C/c3cccnc3)cc2)c1,i,·,·,·,
